According to the supplement of paper PMC12819154, “High-throughput peptide-centric local stability assay extends protein–ligand identification to membrane proteins, tissues and bacteria” (Nature Structural & Molecular Biology, 2025):

What was measured:
staurosporine [1] = compound: T1, CN[C@@H]1C[C@H]2O[C@@](C)([C@@H]1OC)n1c3ccccc3c3c4c(c5c6ccccc6n2c5c31)C(=O)NC4 [staurosporine]; test: log2 fold change of tryptic peptide abundance, ligand vs vehicle (limited proteolysis) (log2 ratio); higher = more trypsin-susceptible (destabilized); conditions: ligand concentration: 20 uM; sample: K562 cleared lysate; digestion: 4 min, 22 C (HT-PELSA RT4min, Orbitrap Astral)
staurosporine [2] = compound: T1, staurosporine; test: as above; conditions: ligand concentration: 20 uM; sample: mouse liver crude lysate; replicate design: treated separately

RPS17 (peptide sequence: NKIAGYVTHLMK, peptide start residue: 48) (UniProt P08708)
log2 fold change (staurosporine [1]): 0.59

PNPO (peptide sequence: SSQIGAVVSHQSSVIPDR, peptide start residue: 164) (UniProt Q9NVS9)
UniProt Q9NVS9, sequence (Q9NVS9 whole entry): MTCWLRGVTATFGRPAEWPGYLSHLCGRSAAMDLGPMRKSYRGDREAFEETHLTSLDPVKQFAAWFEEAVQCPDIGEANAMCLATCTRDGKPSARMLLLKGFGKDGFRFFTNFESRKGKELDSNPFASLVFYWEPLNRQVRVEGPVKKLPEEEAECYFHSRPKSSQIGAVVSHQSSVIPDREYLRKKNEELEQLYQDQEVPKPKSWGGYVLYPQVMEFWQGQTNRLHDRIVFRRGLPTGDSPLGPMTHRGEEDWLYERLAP
log2 fold change (staurosporine [1]): 1.66

UniProt P0DMV8 (peptide sequence: LLQDFFNGR, peptide start residue: 349)
log2 fold change (staurosporine [1]): 0.293

UniProt Q13043 (peptide sequence: ATATQLLQHPFVR, peptide start residue: 270)
UniProt Q13043, sequence (Q13043 whole entry): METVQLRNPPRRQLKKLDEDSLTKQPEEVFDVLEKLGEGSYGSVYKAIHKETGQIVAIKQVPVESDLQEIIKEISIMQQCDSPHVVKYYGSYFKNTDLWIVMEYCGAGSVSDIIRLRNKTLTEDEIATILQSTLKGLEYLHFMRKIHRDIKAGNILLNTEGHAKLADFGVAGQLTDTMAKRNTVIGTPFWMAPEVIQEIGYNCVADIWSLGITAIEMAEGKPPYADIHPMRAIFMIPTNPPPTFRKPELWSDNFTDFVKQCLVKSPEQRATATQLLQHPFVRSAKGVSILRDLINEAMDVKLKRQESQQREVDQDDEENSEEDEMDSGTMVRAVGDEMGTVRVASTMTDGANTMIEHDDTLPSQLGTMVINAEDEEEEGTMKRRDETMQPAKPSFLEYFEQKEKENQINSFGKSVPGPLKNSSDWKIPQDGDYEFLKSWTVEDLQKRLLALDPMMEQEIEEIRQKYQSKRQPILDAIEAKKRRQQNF
log2 fold change (staurosporine [1]): -3.53

UniProt Q96CW1 (peptide sequence: TFITQQGIK, peptide start residue: 131)
log2 fold change (staurosporine [1]): 0.558

UniProt P45985 (peptide sequence: DIKPSNILLDR, peptide start residue: 229)
log2 fold change (staurosporine [1]): 0.534

ARAF (peptide sequence: IGTGSFGTVFR, peptide start residue: 316) (UniProt P10398)
log2 fold change (staurosporine [1]): 0.439

UniProt Q6A1A2 (peptide sequence: AHPFFESVTWENLHQQTPPK, peptide start residue: 338)
log2 fold change (staurosporine [1]): -1.74

PIK3CB (peptide sequence: VFGEDSVGVIFK, peptide start residue: 794) (UniProt P42338)
UniProt P42338, sequence (P42338 whole entry, looked up): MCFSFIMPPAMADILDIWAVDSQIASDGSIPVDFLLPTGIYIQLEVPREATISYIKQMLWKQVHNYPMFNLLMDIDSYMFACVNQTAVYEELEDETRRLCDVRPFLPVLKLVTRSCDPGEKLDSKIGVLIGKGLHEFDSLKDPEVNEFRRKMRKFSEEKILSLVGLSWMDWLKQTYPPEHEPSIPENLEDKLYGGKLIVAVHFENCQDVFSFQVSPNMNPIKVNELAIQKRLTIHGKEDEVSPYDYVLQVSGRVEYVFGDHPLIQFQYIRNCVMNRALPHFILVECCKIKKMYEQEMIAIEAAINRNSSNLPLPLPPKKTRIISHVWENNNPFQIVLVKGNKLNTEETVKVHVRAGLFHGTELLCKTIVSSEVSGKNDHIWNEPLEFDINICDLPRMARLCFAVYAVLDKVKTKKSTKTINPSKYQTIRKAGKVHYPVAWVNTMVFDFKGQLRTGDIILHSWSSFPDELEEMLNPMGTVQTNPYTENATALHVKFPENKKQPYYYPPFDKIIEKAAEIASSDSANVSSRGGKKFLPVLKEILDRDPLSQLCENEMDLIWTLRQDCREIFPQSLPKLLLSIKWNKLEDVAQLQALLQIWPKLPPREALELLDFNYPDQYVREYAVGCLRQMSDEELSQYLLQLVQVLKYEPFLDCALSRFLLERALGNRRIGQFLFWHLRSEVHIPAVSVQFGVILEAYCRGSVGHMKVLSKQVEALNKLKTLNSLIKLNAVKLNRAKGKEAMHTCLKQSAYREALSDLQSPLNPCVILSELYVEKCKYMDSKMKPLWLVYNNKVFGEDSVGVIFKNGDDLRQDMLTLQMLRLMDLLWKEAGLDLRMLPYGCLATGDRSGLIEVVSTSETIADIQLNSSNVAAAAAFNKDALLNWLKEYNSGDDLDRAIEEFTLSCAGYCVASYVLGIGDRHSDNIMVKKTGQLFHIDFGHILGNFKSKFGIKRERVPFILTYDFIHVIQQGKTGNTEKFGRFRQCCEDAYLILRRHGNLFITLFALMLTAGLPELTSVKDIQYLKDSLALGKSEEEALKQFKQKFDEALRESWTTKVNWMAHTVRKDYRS
log2 fold change (staurosporine [1]): -0.385

DDX41 (peptide sequence: TDEVPAGGSR, peptide start residue: 13) (UniProt Q9UJV9)
log2 fold change (staurosporine [1]): 0.553

UniProt Q02750 (peptide sequence: SYMSPER, peptide start residue: 228)
log2 fold change (staurosporine [1]): 3.08

UniProt Q64261 (peptide sequence: ISAYGALNHPYFQDLER, peptide start residue: 289)
UniProt Q64261, sequence (Q64261 whole entry): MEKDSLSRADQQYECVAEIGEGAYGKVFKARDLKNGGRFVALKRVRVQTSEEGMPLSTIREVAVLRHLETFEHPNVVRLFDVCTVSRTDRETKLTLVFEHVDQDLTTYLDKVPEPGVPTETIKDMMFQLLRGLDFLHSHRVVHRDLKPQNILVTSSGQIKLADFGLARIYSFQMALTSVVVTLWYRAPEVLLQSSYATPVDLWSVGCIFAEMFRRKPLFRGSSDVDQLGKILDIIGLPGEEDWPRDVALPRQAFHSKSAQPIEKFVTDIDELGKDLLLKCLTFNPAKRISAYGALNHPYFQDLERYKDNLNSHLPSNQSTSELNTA
log2 fold change (staurosporine [2]): 0.478

UniProt Q8BYC6 (peptide sequence: VLIDLIQR, peptide start residue: 285)
log2 fold change (staurosporine [2]): -1.67

UniProt Q60737 (peptide sequence: VYTDVNTHRPR, peptide start residue: 11)
log2 fold change (staurosporine [2]): 0.264

UniProt Q9DB41 (peptide sequence: GAAVNLTLVTPEK, peptide start residue: 68)
log2 fold change (staurosporine [2]): 0.677

UniProt Q9ET43 (peptide sequence: SRLSAIEIDIPVVSHST, peptide start residue: 228)
UniProt Q9ET43, sequence (Q9ET43 whole entry): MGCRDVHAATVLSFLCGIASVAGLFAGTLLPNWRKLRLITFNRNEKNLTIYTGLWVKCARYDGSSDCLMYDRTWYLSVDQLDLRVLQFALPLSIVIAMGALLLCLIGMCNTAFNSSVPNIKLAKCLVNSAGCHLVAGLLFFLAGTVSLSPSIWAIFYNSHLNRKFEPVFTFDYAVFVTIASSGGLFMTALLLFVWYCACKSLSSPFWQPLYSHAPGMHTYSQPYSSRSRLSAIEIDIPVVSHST
log2 fold change (staurosporine [2]): -0.532

UniProt P22315 (peptide sequence: LFLDRDLMTLPIQNK, peptide start residue: 91)
log2 fold change (staurosporine [2]): -1.03

UniProt O09110 (peptide sequence: TFITIGDR, peptide start residue: 48)
log2 fold change (staurosporine [2]): -0.503

UniProt Q99J95 (peptide sequence: IGQGTFGEVFK, peptide start residue: 25)
log2 fold change (staurosporine [2]): -1

UniProt Q61036 (peptide sequence: ELLQHPFLK, peptide start residue: 493)
log2 fold change (staurosporine [2]): -2.37

UniProt Q61268 (peptide sequence: TQAWLQSSR, peptide start residue: 94)
log2 fold change (staurosporine [2]): 0.77

UniProt P30681 (peptide sequence: MSSYAFFVQTCREEHK, peptide start residue: 13)
log2 fold change (staurosporine [2]): -0.185

UniProt O70579 (peptide sequence: NVLSLLHQR, peptide start residue: 249)
log2 fold change (staurosporine [2]): 0.904

UniProt Q99LC5 (peptide sequence: TIYAGNALCTVK, peptide start residue: 147)
log2 fold change (staurosporine [2]): 0.35

UniProt Q8JZU2 (peptide sequence: FIHDQTSSNPK, peptide start residue: 150)
log2 fold change (staurosporine [2]): 0.438

UniProt Q64133 (peptide sequence: ELGIETYK, peptide start residue: 83)
log2 fold change (staurosporine [2]): -0.486

UniProt P42932 (peptide sequence: AIAGTGANVIVTGGK, peptide start residue: 282)
log2 fold change (staurosporine [2]): -0.803

UniProt O88630 (peptide sequence: MNTLANRFPAVNSLIQR, peptide start residue: 205)
log2 fold change (staurosporine [2]): 0.676

UniProt Q9JHU3 (peptide sequence: HVETGEIVALKK, peptide start residue: 23)
log2 fold change (staurosporine [2]): -2.31

UniProt O54781 (peptide sequence: HFTEDIQTR, peptide start residue: 500)
log2 fold change (staurosporine [2]): -1.82

UniProt O08605 (peptide sequence: GLPTPQVLQR, peptide start residue: 341)
log2 fold change (staurosporine [2]): 1.06

UniProt Q8R123 (peptide sequence: LSMVPSSAR, peptide start residue: 125)
log2 fold change (staurosporine [2]): -0.276

UniProt O88351 (peptide sequence: DLKPENIVLQQGEKR, peptide start residue: 145)
log2 fold change (staurosporine [2]): -0.744

UniProt Q6P4S6 (peptide sequence: LIAECQQLKEER, peptide start residue: 329)
log2 fold change (staurosporine [2]): -1.43

UniProt Q8VCH6 (peptide sequence: LTQGETLR, peptide start residue: 368)
log2 fold change (staurosporine [2]): 0.499

UniProt Q8JZR0 (peptide sequence: GYLKDPEK, peptide start residue: 503)
log2 fold change (staurosporine [2]): 0.616

UniProt Q9D6U8 (peptide sequence: HESLTSLNLER, peptide start residue: 130)
log2 fold change (staurosporine [2]): 0.435

UniProt Q00623 (peptide sequence: TQLAPHSEQMR, peptide start residue: 184)
UniProt Q00623, sequence (Q00623 whole entry): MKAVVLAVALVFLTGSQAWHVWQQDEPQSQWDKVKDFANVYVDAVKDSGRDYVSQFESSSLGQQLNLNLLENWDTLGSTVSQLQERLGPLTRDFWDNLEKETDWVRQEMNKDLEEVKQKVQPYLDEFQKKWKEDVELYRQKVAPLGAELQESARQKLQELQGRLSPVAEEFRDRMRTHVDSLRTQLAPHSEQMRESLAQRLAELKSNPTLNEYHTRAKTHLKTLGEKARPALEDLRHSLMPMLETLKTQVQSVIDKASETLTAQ
log2 fold change (staurosporine [2]): 0.455

UniProt P26443 (peptide sequence: HYSEAAADREDDPNFFK, peptide start residue: 52)
log2 fold change (staurosporine [2]): 0.262

UniProt Q9QXD1 (peptide sequence: LFEWAQK, peptide start residue: 649)
UniProt Q9QXD1, sequence (Q9QXD1 whole entry): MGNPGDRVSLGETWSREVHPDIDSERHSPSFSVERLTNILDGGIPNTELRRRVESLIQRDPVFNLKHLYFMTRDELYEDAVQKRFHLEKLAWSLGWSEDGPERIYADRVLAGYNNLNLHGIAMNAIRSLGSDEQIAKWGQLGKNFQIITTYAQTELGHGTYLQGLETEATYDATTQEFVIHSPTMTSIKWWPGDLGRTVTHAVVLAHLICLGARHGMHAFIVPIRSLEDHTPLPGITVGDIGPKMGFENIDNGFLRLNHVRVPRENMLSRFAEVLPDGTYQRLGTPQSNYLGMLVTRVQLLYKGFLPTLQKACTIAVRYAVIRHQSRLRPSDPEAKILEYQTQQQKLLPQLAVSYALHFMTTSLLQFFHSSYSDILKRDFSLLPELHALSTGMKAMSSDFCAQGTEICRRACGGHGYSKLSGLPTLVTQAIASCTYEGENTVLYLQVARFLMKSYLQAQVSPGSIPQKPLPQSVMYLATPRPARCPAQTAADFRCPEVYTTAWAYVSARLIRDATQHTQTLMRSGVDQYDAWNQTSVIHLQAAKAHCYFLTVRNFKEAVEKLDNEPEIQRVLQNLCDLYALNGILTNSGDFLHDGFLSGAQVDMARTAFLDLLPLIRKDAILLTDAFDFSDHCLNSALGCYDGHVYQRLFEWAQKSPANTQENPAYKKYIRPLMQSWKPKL
log2 fold change (staurosporine [2]): -0.551

UniProt Q5EG47 (peptide sequence: DLKPENVLLDAHMNAK, peptide start residue: 150)
log2 fold change (staurosporine [2]): -4.22

UniProt Q9CQE1 (peptide sequence: HWSHEDPR, peptide start residue: 211)
log2 fold change (staurosporine [2]): -0.522

UniProt P51881 (peptide sequence: KGTDIMYTGTLDCWRK, peptide start residue: 245)
log2 fold change (staurosporine [2]): 0.454

UniProt Q5M8N4 (peptide sequence: LGLGGPIGSGR, peptide start residue: 177)
log2 fold change (staurosporine [2]): -0.493

UniProt Q8BTH8 (peptide sequence: GSLPWQGLK, peptide start residue: 245)
log2 fold change (staurosporine [2]): -0.593

UniProt Q9R0T8 (peptide sequence: DIKPGNIMR, peptide start residue: 135)
log2 fold change (staurosporine [2]): -1.44

UniProt P41216 (peptide sequence: WLLDFASK, peptide start residue: 389)
log2 fold change (staurosporine [2]): 0.328

UniProt P47962 (peptide sequence: GAVDGGLSIPHSTK, peptide start residue: 165)
log2 fold change (staurosporine [2]): 0.536

UniProt Q9Z2B9 (peptide sequence: KIPAPFRPQIR, peptide start residue: 313)
log2 fold change (staurosporine [2]): -1.34

UniProt Q6XUX1 (peptide sequence: SLQDVLLHR, peptide start residue: 640)
log2 fold change (staurosporine [2]): -1.84

UniProt Q8BZ09 (peptide sequence: IQGPQPVPGEIK, peptide start residue: 234)
UniProt Q8BZ09, sequence (Q8BZ09 whole entry): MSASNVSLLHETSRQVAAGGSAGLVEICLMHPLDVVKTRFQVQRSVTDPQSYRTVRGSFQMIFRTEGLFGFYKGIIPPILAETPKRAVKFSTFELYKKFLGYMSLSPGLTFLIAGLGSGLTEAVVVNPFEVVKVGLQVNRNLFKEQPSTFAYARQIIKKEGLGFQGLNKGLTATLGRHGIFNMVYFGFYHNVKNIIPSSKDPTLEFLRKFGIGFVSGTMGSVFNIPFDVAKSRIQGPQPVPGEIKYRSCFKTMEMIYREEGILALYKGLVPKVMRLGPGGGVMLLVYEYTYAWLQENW
log2 fold change (staurosporine [2]): 0.534

UniProt O35857 (peptide sequence: NSKGEVYDGDPDKVQR, peptide start residue: 403)
log2 fold change (staurosporine [2]): -0.52

UniProt Q76M72 (peptide sequence: WLIVTNKPQK, peptide start residue: 285)
log2 fold change (staurosporine [2]): -2.63

UniProt Q9QZD8 (peptide sequence: MTGMALQVVR, peptide start residue: 43)
log2 fold change (staurosporine [2]): 0.567

UniProt P47757 (peptide sequence: QMEKDETVSDCSPHIANIGR, peptide start residue: 196)
log2 fold change (staurosporine [2]): -1.11

UniProt Q64310 (peptide sequence: SMFAGVPTMR, peptide start residue: 140)
log2 fold change (staurosporine [2]): 0.247

UniProt O35488 (peptide sequence: YELIKYDVEKDEPVR, peptide start residue: 394)
log2 fold change (staurosporine [2]): 0.821

UniProt P24788 (peptide sequence: YLPALQGCR, peptide start residue: 414)
log2 fold change (staurosporine [2]): -0.33

UniProt P48962 (peptide sequence: MMMQSGRK, peptide start residue: 238)
log2 fold change (staurosporine [2]): 0.293

UniProt Q9DC28 (peptide sequence: FDDKPDYSYLR, peptide start residue: 260)
log2 fold change (staurosporine [2]): -0.751

UniProt P58044 (peptide sequence: WWDNLNHLSPFVDHEK, peptide start residue: 208)
log2 fold change (staurosporine [2]): 1.05

UniProt P09103 (peptide sequence: EADDIVNWLKK, peptide start residue: 123)
log2 fold change (staurosporine [2]): 0.314

UniProt Q8VDU5 (peptide sequence: IAGLYDLDKTLGR, peptide start residue: 12)
log2 fold change (staurosporine [2]): -1.42

UniProt Q6PF93 (peptide sequence: LQALLGDNEK, peptide start residue: 573)
UniProt Q6PF93, sequence (Q6PF93 whole entry): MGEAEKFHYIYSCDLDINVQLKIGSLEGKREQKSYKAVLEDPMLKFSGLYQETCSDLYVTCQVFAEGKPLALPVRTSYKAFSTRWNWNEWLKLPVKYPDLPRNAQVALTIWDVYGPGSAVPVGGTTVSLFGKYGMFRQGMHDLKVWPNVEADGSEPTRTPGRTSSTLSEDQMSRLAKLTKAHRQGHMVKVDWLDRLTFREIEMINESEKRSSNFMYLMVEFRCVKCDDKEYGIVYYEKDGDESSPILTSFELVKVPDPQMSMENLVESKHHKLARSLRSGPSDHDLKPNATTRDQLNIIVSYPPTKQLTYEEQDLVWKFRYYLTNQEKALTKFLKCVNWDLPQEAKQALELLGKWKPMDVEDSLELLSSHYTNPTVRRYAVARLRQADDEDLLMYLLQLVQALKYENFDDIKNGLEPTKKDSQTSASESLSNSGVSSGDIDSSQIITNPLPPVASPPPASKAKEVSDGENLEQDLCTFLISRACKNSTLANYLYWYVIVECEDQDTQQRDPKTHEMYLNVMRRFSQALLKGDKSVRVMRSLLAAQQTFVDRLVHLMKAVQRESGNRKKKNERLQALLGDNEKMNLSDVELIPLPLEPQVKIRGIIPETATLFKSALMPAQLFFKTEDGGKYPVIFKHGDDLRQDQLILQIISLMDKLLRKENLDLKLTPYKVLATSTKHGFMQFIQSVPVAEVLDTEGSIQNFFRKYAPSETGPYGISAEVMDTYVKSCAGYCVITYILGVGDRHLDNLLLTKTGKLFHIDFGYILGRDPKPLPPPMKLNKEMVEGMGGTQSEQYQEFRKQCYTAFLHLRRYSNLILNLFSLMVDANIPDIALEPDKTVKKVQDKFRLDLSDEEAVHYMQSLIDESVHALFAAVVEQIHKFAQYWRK
log2 fold change (staurosporine [2]): -0.345

UniProt P53395 (peptide sequence: DRTEPVTGFQK, peptide start residue: 251)
UniProt P53395, sequence (P53395 whole entry): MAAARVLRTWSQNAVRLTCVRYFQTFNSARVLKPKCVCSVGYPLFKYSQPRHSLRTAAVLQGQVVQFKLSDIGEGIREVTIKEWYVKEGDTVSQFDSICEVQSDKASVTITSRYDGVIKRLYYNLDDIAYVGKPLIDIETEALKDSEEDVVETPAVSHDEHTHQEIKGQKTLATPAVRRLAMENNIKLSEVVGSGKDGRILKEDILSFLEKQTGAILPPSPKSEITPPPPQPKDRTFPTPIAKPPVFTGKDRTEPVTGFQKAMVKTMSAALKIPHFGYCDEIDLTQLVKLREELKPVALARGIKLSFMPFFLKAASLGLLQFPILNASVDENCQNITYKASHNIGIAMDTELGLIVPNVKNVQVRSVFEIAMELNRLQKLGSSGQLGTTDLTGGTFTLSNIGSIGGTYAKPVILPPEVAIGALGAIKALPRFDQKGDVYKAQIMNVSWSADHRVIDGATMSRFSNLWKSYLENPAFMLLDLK
log2 fold change (staurosporine [2]): 0.423

UniProt Q91W52 (peptide sequence: LITTWEK, peptide start residue: 203)
log2 fold change (staurosporine [2]): 0.417

UniProt Q9EPE9 (peptide sequence: EVTPVSSIPIETHR, peptide start residue: 553)
log2 fold change (staurosporine [2]): -0.718
